This note sets out measurements from PubChem BioAssay (NCATS).

Results filed as inconclusive are left out. A number with no mark means an inactive call. Calls of active or inactive are those of the source. The call rests on the fitted dose curve; in most records, active means well fitted inhibition curve with a large enough effect; inconclusive means small, poorly fitted or top-dose-only effect; inactive means flat fitted curve, though single readings scatter.

What all share (assay): qHTS profiling for inhibitors of Plasmodium falciparum proliferation (AID 504749); further: nearly all actives have a fitted effect of over 60% in size
Common to all, as to conditions: P. falciparum in erythrocytes, SYBR Green DNA, 72 h; series mostly up to 28.7 µM

For one assay, the system named is 3D7. In a few lines:
(§1)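 P. falciparum-infected erythrocytes (0.3% parasitemia, 2.5% hematocrit) incubated with compound 72 h at 37 C, 5% CO2. Parasite DNA detected by SYBR Green after lysis, overnight at room temperature; normalised to 0.29 uM artemisinin and DMSO.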

A further assay deals with C2A. In a few lines: as §1
A further assay relates to CP191. A digest of the protocol: as §1
The test system of a further assay is CP192. In a few lines:
as §1

The subject of a further assay is CP201. In a few lines: as §1
A further assay deals with CP211. In a few lines: as §1
The next assay has as its system CP215. In a few lines: as §1
In another assay the test system is CP262. A digest of the protocol: as §1
The subject of the next assay is CP268. A digest of the protocol:
as §1

A further assay deals with CP269. A digest of the protocol:
as §1

The next assay concerns CP286. In a few lines:
as §1

The next assay relates to CP315. A digest of the protocol:
as §1

For a further assay, the system named is HB3. A digest of the protocol:
as §1
Potency means the concentration at half of the fitted maximal effect.

As for `COc1ccc2c3c1O[C@H]1[C@@H](O)C=C[C@H]4C(C2)NCCC341` (stereo not given in full), the Potency result in the assay on 3D7, in the assay with C2A, with CP191, with CP192, with CP201 and in the assay on CP211 was “inactive” in each case. Also, the Potency result with CP215, in the assay on CP262, in the assay with CP268, in the assay on CP269, in the assay with CP286 and in the assay on CP315 was “inactive” in each case. Also, the Potency result in the assay on HB3 was “inactive”.

`OCC(O)[C@H]1O[C@@H]2O[C@H](C(Cl)(Cl)Cl)O[C@@H]2[C@H]1O` (stereo not given in full): the Potency entry in the assay on 3D7, with C2A, in the assay on CP191, with CP192, with CP201 and in the assay with CP211 was “inactive” each time. Further, the Potency result with CP215, with CP262, with CP268, in the assay on CP269, with CP286 and in the assay with CP315 was “inactive” throughout. For the same compound, the Potency entry in the assay with HB3 was “inactive”.

Regarding `C[C@]12C=CC(=O)C=C1CC[C@@H]1C2CC[C@]2(C)OC(=O)CCC12` (stereo not given in full), the Potency entry in the assay on 3D7, with C2A, in the assay with CP191, with CP192, in the assay with CP201 and in the assay on CP211 was “inactive” throughout. The Potency result in the assay with CP215, with CP262, in the assay on CP268, in the assay on CP269, with CP286 and with CP315 was “inactive” in each case. For the same compound, in the assay on HB3, the Potency entry was “inactive”.

`CCCCCc1cc(O)c2c(c1)OC(C)(C)C1CC=C(C)CC21` (stereo not given): the Potency was 2.82 µM (active) with 3D7; 10 µM (active) in the assay with C2A; 3.98 µM (active) in the assay with CP191; 6.01 µM (active) in the assay with CP192; 15.1 µM (active) in the assay with CP201; 5.36 µM (active) with CP211. Further, the Potency in the assay on CP215 is 4.26 µM (active); in the assay with CP262, 4.26 µM (active); with CP268, 6.01 µM (active); with CP269 it was 4.78 µM (active); in the assay with CP286 it was 5.62 µM (active); in the assay with CP315 it was 4.26 µM (active). In addition, the Potency with HB3 was 5.01 µM (active).

As for `[S]=[Sb][S][Sb]=[S]`, the Potency result with 3D7, with C2A, with CP191, in the assay on CP192, with CP201 and in the assay with CP211 was “inactive” in each case. Also, the Potency entry with CP215, in the assay with CP262, in the assay with CP268, in the assay with CP269, with CP286 and in the assay with CP315 was “inactive” throughout. The Potency entry in the assay with HB3 is “inactive”.

Turning to `CN1C2CCC1C(C(=O)O)C(OC(=O)c1ccccc1)C2` (stereo not given), the Potency entry in the assay on 3D7, in the assay with C2A, in the assay on CP191, in the assay with CP192, in the assay with CP201 and in the assay with CP211 was “inactive” each time. Moreover, the Potency result in the assay with CP215, in the assay on CP262, in the assay on CP268, in the assay with CP269, in the assay on CP286 and in the assay on CP315 was “inactive” each time. The Potency result in the assay on HB3 is “inactive”.

For the compound `CCOC(=O)/C=C(C)/C=C/CC(C)CCCC(C)C` (stereo not given), the Potency entry in the assay with 3D7, with C2A, in the assay on CP191, in the assay on CP192, with CP201 and in the assay on CP211 was “inactive” throughout. Moreover, the Potency entry with CP215, in the assay on CP262, in the assay on CP268, with CP269, in the assay with CP286 and in the assay on CP315 was “inactive” each time. Moreover, the Potency entry in the assay with HB3 was “inactive”.

`Cc1cc(C)cc(C(=O)OC2CC3CCC(C2)N3C)c1` (stereo not given): the Potency entry in the assay with 3D7, in the assay with C2A, in the assay with CP191, in the assay with CP192, in the assay with CP201 and in the assay with CP211 was “inactive” each time. In addition, the Potency entry in the assay on CP215, in the assay on CP262, in the assay with CP268, in the assay on CP269, in the assay with CP286 and in the assay with CP315 was “inactive” throughout. Moreover, in the assay with HB3, the Potency result is “inactive”.

As to `C=C1Nc2ccccc2C(=O)N1c1ccccc1C`, the Potency result in the assay on 3D7, with C2A, with CP191, in the assay on CP192, with CP201 and in the assay with CP211 was “inactive” throughout. Further, the Potency entry with CP215, in the assay on CP262, with CP268, in the assay on CP269, in the assay with CP286 and in the assay with CP315 was “inactive” each time. In the assay with HB3, the Potency entry is “inactive”.

As for `C=CC[N+]1(C)CCC23c4c5ccc(O)c4O[C@H]2C(=O)CC[C@@]3(O)C1C5` (stereo not given in full), the Potency result with 3D7, with C2A, with CP191, in the assay with CP192, with CP201 and with CP211 was “inactive” throughout. In addition, the Potency result in the assay with CP215, with CP262, in the assay with CP268, in the assay on CP269, in the assay with CP286 and in the assay with CP315 was “inactive” each time. In the assay with HB3, the Potency result was “inactive”.

Regarding `CCCN1CCCC2Cc3nc(N)ncc3CC21` (stereo not given), the Potency entry with 3D7, with C2A, in the assay with CP191, with CP192, in the assay with CP201 and in the assay with CP211 was “inactive” each time. Moreover, the Potency result in the assay with CP215, with CP262, in the assay on CP268, with CP269, with CP286 and in the assay with CP315 was “inactive” each time. The Potency result with HB3 is “inactive”.

With `C[C@H](N)Cc1ccccc1`, the Potency result in the assay on 3D7, with C2A, with CP191, in the assay on CP192, with CP201 and with CP211 was “inactive” each time. Further, the Potency entry with CP215, with CP262, with CP268, in the assay on CP269, with CP286 and with CP315 was “inactive” each time. In addition, the Potency result with HB3 is “inactive”.

For the compound `Nc1nc(O)c(-c2ccccc2)o1`, the Potency entry with 3D7, with C2A, in the assay with CP191, with CP192, in the assay on CP201 and in the assay with CP211 was “inactive” throughout. In addition, the Potency result in the assay on CP215, with CP262, in the assay on CP268, in the assay on CP269, with CP286 and with CP315 was “inactive” throughout. Moreover, in the assay on HB3, the Potency result was “inactive”.

Consider `OC[C@@H](O)[C@H]1O[C@@H]2OC(C(Cl)(Cl)Cl)O[C@H]2[C@H]1O` (stereo not given in full), for which the Potency entry in the assay with 3D7, in the assay on C2A, in the assay on CP191, in the assay with CP192, in the assay with CP201 and in the assay with CP211 was “inactive” throughout. Besides, the Potency result in the assay on CP215, with CP262, in the assay with CP268, in the assay on CP269, with CP286 and with CP315 was “inactive” in each case. For the same compound, in the assay on HB3, the Potency result was “inactive”.

`CC1OC(O[C@H]2C[C@@H](O)[C@]3(CO)[C@@H]4C(CC[C@]3(O)C2)[C@@]2(O)CC[C@H](C3=CC(=O)OC3)[C@@]2(C)C[C@H]4O)C(O)C(O)C1O` (stereo not given in full): the Potency result in the assay with 3D7, with C2A, with CP191, with CP192, in the assay with CP201 and with CP211 was “inactive” in each case. In addition, the Potency entry in the assay on CP215, in the assay with CP262, with CP268, in the assay with CP269, with CP286 and with CP315 was “inactive” in each case. Moreover, the Potency entry with HB3 is “inactive”.
